# Experimental data taken from PubChem BioAssay AID652115 (Broad Institute, 2013).
# About 3,800 (1.2%) of roughly 330,000 compounds were called active. What follows is part of a selection rich in actives, with near analogues and random picks from the rest. Values without a mark were called inactive. Rule as the data show it: active = inhibition above about 15%; inconclusive = no clear call, values can overlap the other calls; inactive = below that.
# Molecular target: NAD-dependent protein deacylase sirtuin-5, mitochondrial (Homo sapiens) (UniProt Q9NXA8)
# Sequence (Q9NXA8 whole entry, looked up): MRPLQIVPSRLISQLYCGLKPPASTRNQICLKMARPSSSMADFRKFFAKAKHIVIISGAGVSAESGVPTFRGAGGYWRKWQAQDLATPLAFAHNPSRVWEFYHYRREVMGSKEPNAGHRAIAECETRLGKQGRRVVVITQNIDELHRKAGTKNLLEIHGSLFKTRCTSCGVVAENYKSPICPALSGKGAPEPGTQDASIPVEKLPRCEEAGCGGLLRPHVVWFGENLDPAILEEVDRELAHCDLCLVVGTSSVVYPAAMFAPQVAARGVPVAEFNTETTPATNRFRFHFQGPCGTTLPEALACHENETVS
# Assay: blockers of sirtuin-5 deacylase activity – biochemical, fluorescence imaging, single point, set 5, primary screen (AID 652115)
# Conditions: Purified SirT5, succinyl-peptide AMC, trypsin-coupled fluorescence; at 15 µM; stronger effect = higher value
row,SMILES,inhibition
1,C/C=C/c1ccc2c(c1)O[C@H](CN(C)Cc1cccc(F)c1)[C@H](C)CN([C@H](C)CO)S2(=O)=O,18% (active)
2,O=C(CSc1nc2ccccc2c(=O)[nH]1)Nc1nc(-c2ccc(Br)cc2)cs1,-5.37%
3,C[C@H](O)C#Cc1ccc2c(c1)O[C@H](CN(C)Cc1ccccn1)[C@@H](C)CN([C@@H](C)CO)S2(=O)=O,2.94%
4,COCc1cc(N2CCN(C(=O)OC(C)(C)C)C[C@@H]2C)ccc1N1CCN(Cc2ccccc2)[C@H](C)C1,-1.86%
5,COCC#Cc1cnc2c(c1)C(=O)N([C@H](C)CO)C[C@H](C)[C@H](CN(C)C(=O)Nc1ccccc1OC)O2,3.78%
6,CCCNC(=O)N1C[C@H](C)[C@@H](OC)CN(C)C(=O)c2ccc(NS(C)(=O)=O)cc2OC[C@@H]1C,-4.54%
7,COc1ccc2c3c(n(C)c2c1)[C@@H](CO)N(CC1CC1)CC31CCN(C(=O)c2ccc3c(c2)OCO3)CC1,3.18%
8,COc1cc(/C=C2/C(=O)NN(c3cccc(Cl)c3)C2=O)cc(Br)c1O,9.45%
9,C/C(=C\c1ccccc1)C1NC(=O)c2c(sc3c2CCCC3)N1 (configuration not stated),-1.37%
10,Cc1ccc(SCCC(=O)Nc2cc(C)on2)cc1,-2.48%
11,C[C@@H]1CN([C@@H](C)CO)C(=O)c2cccc(NC(=O)CCCCCC(=O)Nc3ccccc3N)c2O[C@H]1CN(C)C(=O)Nc1ccccc1,-0.269%
12,Cc1noc(C)c1S(=O)(=O)N(C)C[C@@H]1Oc2ccc(NC(=O)C3CC3)cc2CC(=O)N([C@@H](C)CO)C[C@@H]1C,1.59%
13,O=C(C[C@@H]1CC[C@@H]2[C@H](COC[C@@H](O)CN2Cc2ccc(F)cc2)O1)NCc1ccncn1,2.45%
14,NC(=O)c1ccc(Nc2ccc3c(c2)CCC3)c([N+](=O)[O-])c1,28.4% (active)
15,C[C@H](CO)N1C[C@H](C)[C@@H](CN(C)S(=O)(=O)c2ccccc2)Oc2ccc(NC(=O)Nc3ccc(F)cc3)cc2CC1=O,3.49%
16,CCOC(=O)c1c(-c2ccccc2)oc2ccc(OCC(=O)NN)cc12,6.17%
17,CCCNC(=O)C[C@H]1CC[C@@H]2[C@H](COC[C@H](O)CN2CC2CCCCC2)O1,-1.9%
18,OC[C@H]1[C@H](c2ccc(-c3cccnc3)cc2)[C@H]2CN(Cc3ccccn3)CCCCN21,15.6% (active)
19,CC1CCN(C(=S)c2ccc(-c3ccc(Cl)cc3Cl)o2)CC1,17.1% (active)
20,C[C@@H](O)C#Cc1cnc2c(c1)C(=O)N([C@@H](C)CO)C[C@H](C)[C@H](CN(C)C(=O)c1ccccc1F)O2,2.03%
21,O=C(Nc1ccc(F)cc1)N[C@H]1CC[C@H](CCn2cc(-c3ccc(F)cc3)nn2)O[C@@H]1CO,3.97%
22,CCC(=O)Nc1ccc2c(c1)C(=O)N(C)[C@H]1CC[C@H](CC(=O)NCC3CCCCC3)O[C@H]1CO2,-3.85%
23,COc1ccc2c3c(n(C)c2c1)[C@H](CO)N(C(C)=O)CC31CCN(Cc2cccnc2)CC1,-0.634%

row,SMILES,inhibition
1,O=C(COC(=O)c1ccccc1)c1ccc2c(c1)OCCO2,0.878%
2,C[C@@H]1CN([C@H](C)CO)C(=O)c2cc(NC(=O)NC3CCCCC3)ccc2O[C@@H](C)CCCCO[C@H]1CN(C)C(=O)Nc1ccccc1,3.67%
3,CO[C@H]1O[C@H](CO)[C@@H](OC(=O)Nc2ccccc2)[C@H](OC(=O)Nc2ccc3c(c2)OCO3)[C@H]1OC(=O)Nc1ccc2c(c1)OCO2,2.4%
4,COc1ccc(/C=C2\SC(=S)N(CC(=O)NNC(=O)c3ccncc3)C2=O)cc1,36.3% (active)
5,C[C@H](CO)N1C[C@H](C)[C@@H](CN(C)Cc2cccnc2)Oc2cc(C3=CCCC3)ccc2S1(=O)=O,0.149%
6,Cc1cccc(OCCC(=O)Nc2ccccc2C(N)=O)c1,-1.74%
7,COc1ccc(CN(C)C[C@@H]2OCCCC[C@H](C)Oc3ccc(NS(=O)(=O)c4ccc(F)cc4)cc3C(=O)N([C@H](C)CO)C[C@H]2C)cc1,-3.51%
8,C[C@@H]1CCCCO[C@@H](CN(C)S(C)(=O)=O)[C@H](C)CN([C@@H](C)CO)C(=O)c2cc(NS(=O)(=O)c3cccs3)ccc2O1,-3.17%
9,Cc1cccc(OCC(=O)Nc2ccccc2F)c1,-2.03%
10,COc1ccc(S(=O)(=O)Nc2ccc3c(c2)C(=O)N([C@@H](C)CO)C[C@H](C)[C@H](CN(C)S(=O)(=O)c2ccc(F)cc2)OCCCC[C@@H](C)O3)cc1,11.3%
11,Cc1cc(C)c2[nH]c(=O)c(CN(Cc3ccccc3)C(=S)NCCCN(C)C)cc2c1,-6.33%
12,Cc1cccc(-c2ccc([C@H]3[C@H](CO)N4CCCCN(S(=O)(=O)c5cn(C)cn5)C[C@@H]34)cc2)c1,-2.31%
13,C[C@@H]1CN([C@@H](C)CO)S(=O)(=O)c2ccc(C3=CCCC3)cc2O[C@@H]1CN(C)Cc1ccncc1,0.906%
14,O=C(CN1CCOCC1)N1CCCCN2[C@H](CO)[C@H](c3ccc(-c4ccccc4)cc3)[C@@H]2C1,-2.91%
15,C[C@@H](O)C#Cc1cnc2c(c1)C(=O)N([C@@H](C)CO)C[C@H](C)[C@H](CN(C)Cc1cncnc1)O2,8.12%
16,C[C@H]1CCCCO[C@@H](CN(C)Cc2ccc3c(c2)OCO3)[C@@H](C)CN([C@@H](C)CO)C(=O)c2cc(NC(=O)Nc3ccc(F)cc3)ccc2O1,1.57%
17,O=C(C[C@H]1C[C@@H]2c3cc(NC(=O)C4CCC4)ccc3O[C@@H]2[C@H](CO)O1)NCCN1CCCCC1,-1.29%
18,Cc1ccc(S(=O)(=O)N(C)C[C@H]2Oc3ccc(NC(=O)Cc4cn(C)c5ccccc45)cc3CC(=O)N([C@@H](C)CO)C[C@H]2C)cc1,16.9% (active)
19,Cc1c(C(N)=O)sc2ncn(CCOc3ccccc3)c(=O)c12,25.5% (active)
20,C[C@H](CO)N1C[C@H](C)[C@@H](CN(C)Cc2ccc(-c3ccccc3)cc2)Oc2ccc(NC(=O)CCC(F)(F)F)cc2CC1=O,16.8% (active)
21,CCN(CC)c1ncnc2c1ncn2[C@H]1CN(Cc2cccs2)C[C@@H](CO)O1,0.751%
22,Cc1ccc(S(=O)(=O)Nc2ccc3c(c2)C(=O)N([C@H](C)CO)C[C@@H](C)[C@H](CN(C)S(=O)(=O)c2ccc(C)cc2)OCCCC[C@@H](C)O3)cc1,15.5% (active)
23,CC(=O)Oc1ccc2c(=O)oc(-c3ccc([N+](=O)[O-])cc3)nc2c1,-2.32%

row,SMILES,inhibition
1,O=C([C@H]1[C@H](CO)[C@H]2Cn3c(ccc(C4=CCCCC4)c3=O)[C@@H]1N2)N1CCCCC1,-11.2%
2,C=CC1=C(C(=O)O)N2C(=O)[C@@H](NC(=O)/C(=N\OCC(=O)O)c3csc(N)n3)[C@H]2SC1,31.1% (active)
3,O=S(=O)(c1ccccc1)N1C[C@@H]2[C@H](c3ccccc31)[C@H](CO)N2Cc1ccccn1,1.34%
4,CCCNC(=O)N1[C@@H]2c3ccc(-c4ccccc4OC)c(=O)n3C[C@H]1[C@H](CO)[C@H]2C(=O)N(C)C,-22.3%
5,CC1COc2ccccc2N1S(=O)(=O)c1ccccc1 (configuration not stated),-1.33%
6,COc1ccc(NC(=O)N[C@@H]2CC[C@H](CCn3cc(-c4ccc(OC)cc4)nn3)O[C@@H]2CO)cc1,31.3% (active)
7,CCOC(=O)[C@]12CCCC=C1N(CCC1=CCCCC1)C(=O)[C@H](CC(=O)N1CCN(C(=O)c3ccco3)CC1)C2,16.3% (active)
8,C[C@H](CO)N1C[C@H](C)[C@H](CN(C)C(=O)c2ccccn2)Oc2ncc(-c3ccccc3F)cc2C1=O,0.464%
9,CN(C)[C@@H]1C(=O)C(C(N)=O)=C(O)[C@@]2(O)C(=O)C3=C(O)c4c(O)ccc(Cl)c4[C@@H](O)[C@H]3C[C@@H]12,6.39%
10,CC(C)NC(=O)Nc1ccc2c(c1)CC(=O)N([C@H](C)CO)C[C@H](C)[C@H](CN(C)Cc1ccc3c(c1)OCO3)O2,4.37%
11,CC=Cc1ccc2n(c1=O)C[C@@H]1[C@@H](CO)[C@H](C(=O)NC3CCCC3)[C@H]2N1C(=O)c1cnccn1 (mixture of isomers),-1.91%
12,O=C(COC(=O)c1cccnc1Cl)NC12CC3CC(CC(C3)C1)C2,0.076%
13,COCC#Cc1cnc2c(c1)C(=O)N([C@H](C)CO)C[C@@H](C)[C@@H](CN(C)Cc1ccccc1F)O2,1.75%
14,COc1ccc(S(=O)(=O)Nc2ccc3c(c2)C(=O)N([C@@H](C)CO)C[C@H](C)[C@H](CN(C)Cc2ccc(C(F)(F)F)cc2)OCCCC[C@@H](C)O3)cc1,9.2%
15,C[C@H](CO)N1C[C@H](C)[C@@H](CN(C)S(=O)(=O)c2ccc(F)cc2)Oc2cc(C3=CCCC3)ccc2S1(=O)=O,-0.634%
16,COc1ccccc1-c1cn(CC[C@@H]2CC[C@@H](NC(=O)c3ccccc3F)[C@H](CO)O2)nn1,-1.68%
17,C[C@@H]1CN([C@@H](C)CO)S(=O)(=O)c2ccc(/C=C/c3ccccc3)cc2O[C@@H]1CN(C)C(=O)Nc1cc(F)ccc1F,21.7% (active)
18,CO[C@@H]1CN(C)C(=O)c2cc(NC(=O)c3ccno3)ccc2OC[C@@H](C)N(S(C)(=O)=O)C[C@@H]1C,0.416%
19,C[C@H](CO)N1C[C@H](C)[C@H](CN(C)S(=O)(=O)c2ccc(F)cc2)OCCCC[C@H](C)Oc2ccc(NS(=O)(=O)c3ccc(Cl)cc3)cc2C1=O,17.6% (active)
20,COc1ccc2c3c([nH]c2c1)[C@H](CO)N(C(=O)c1ccncc1)CC31CCN(C(=O)c2ccncc2)CC1,12.6%
21,CCOC(=O)[C@]12CCCC=C1N(CCC1=CCCCC1)C(=O)[C@H](CC(=O)N1CCCCC1)C2,-0.497%
